Data from the supplement of paper PMC12494721.
Where a name gives a salt, the structure may show the parent alone.

How the values were obtained:
Conditions in all cases: incubation time: 27 h, anaerobic, 37 °C;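 for the amine columns active = adjusted P below 0.05 in both replicates with a change the same way and a mean fold change under 0.8 or over 1.25; inactive = the rest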
[1] = tested on: Clostridium sporogenes DSM 1664; assay: growth (OD595) fold change vs plate DMSO controls (fold change (ratio)); higher = more growth
Method in brief: (§1)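 Each value is the mean of 2 biological replicates, and fold changes above 1.5 were set to NA. The underlying readings were taken at 595 nm from shaken anaerobic mGAM cultures in 96-well plates after 27 h at 37 °C. They were blank-subtracted, corrected for compound background using 20 µM compound solutions in water, and converted to OD with a calibration factor of 5. Growth is the fold change relative to the median of the plate DMSO controls.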

Escherichia coli IAI1 [2] = assay: as above
Method in brief: as §1

[3] = tested on: Klebsiella aerogenes DSM 30053; assay: as above
Method in brief: as §1

[4] = tested on: Ruminococcus gnavus DSM 108212; assay: as above
Method in brief: as §1

[5] = tested on: Klebsiella aerogenes DSM 30053; assay: fold change of Histamine concentration vs plate DMSO controls (fold change (ratio)); higher = more amine produced, active = hit call of the paper (significant change in both replicates, either direction)
Method in brief: (§2)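 Anaerobic mGAM cultures of four gut bacterial strains were grown at 37 °C for 27 h in 80 µL wells, starting at OD 0.1 before 1:1 dilution. Compounds were at 20 µM final (sweeteners 50 µM). Whole cultures were extracted with cold acetonitrile/methanol containing 0.1% formic acid and centrifuged. Amines were quantified by LC–triple-quadrupole MS (dynamic MRM) against external calibration curves and drift-corrected within batch. Each value is the fold change versus plate DMSO controls, averaged over 2 biological replicates.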

[6] = tested on: Clostridium sporogenes DSM 1664; assay: fold change of Tryptamine concentration vs plate DMSO controls (fold change (ratio)); higher = more amine produced, active = hit call of the paper (significant change in both replicates, either direction)
Method in brief: as §2

[7] = tested on: Ruminococcus gnavus DSM 108212; assay: as above
Method in brief: as §2

Escherichia coli IAI1 [8] = assay: fold change of Putrescine concentration vs plate DMSO controls (fold change (ratio)); higher = more amine produced, active = hit call of the paper (significant change in both replicates, either direction)
Method in brief: as §2

[9] = tested on: Klebsiella aerogenes DSM 30053; assay: as above
Method in brief: as §2

Escherichia coli IAI1 [10] = assay: fold change of Cadaverine concentration vs plate DMSO controls (fold change (ratio)); higher = more amine produced, active = hit call of the paper (significant change in both replicates, either direction)
Method in brief: as §2

[11] = tested on: Klebsiella aerogenes DSM 30053; assay: as above
Method in brief: as §2

[12] = tested on: Ruminococcus gnavus DSM 108212; assay: fold change of 2-Phenylethylamine concentration vs plate DMSO controls (fold change (ratio)); higher = more amine produced, active = hit call of the paper (significant change in both replicates, either direction)
Method in brief: as §2

SMILES	growth [1]	growth (Escherichia coli IAI1 [2])	growth [3]	growth [4]	fold change of Histamine concentration [5]	fold change of Tryptamine concentration [6]	fold change of Tryptamine concentration [7]	fold change of Putrescine concentration (Escherichia coli IAI1 [8])	fold change of Putrescine concentration [9]	fold change of Cadaverine concentration (Escherichia coli IAI1 [10])	fold change of Cadaverine concentration [11]	fold change of 2-Phenylethylamine concentration [12]
N#Cc1ccc(C(c2ccc(C#N)cc2)n2cncn2)cc1 [Letrozole] (20 µM)	1.05	1.02	0.996	1.12	1.07 (inactive)	0.988 (inactive)	1.01 (inactive)	1.03 (inactive)	1.01 (inactive)	0.964 (inactive)	0.992 (inactive)	1.02 (inactive)
CNCC[C@@H](Oc1cccc2ccccc12)c1cccs1 [(R)-Duloxetine hydrochloride] (20 µM)	1.03	1.07	0.994	0.9	1.01 (inactive)	0.986 (inactive)	0.979 (inactive)	1.04 (inactive)	0.994 (inactive)	0.952 (inactive)	0.986 (inactive)	1.02 (inactive)
O=C(NC1CCN(CCCCC2(C(=O)NCC(F)(F)F)c3ccccc3-c3ccccc32)CC1)c1ccccc1-c1ccc(C(F)(F)F)cc1 [Lomitapide] (20 µM)	1.1	1	1.06	1.07	0.938 (inactive)	1.01 (inactive)	0.709 (active)	1.02 (inactive)	1.01 (inactive)	1.04 (inactive)	1.01 (inactive)	0.847 (inactive)
CC(C(=O)O)c1ccc(CC2CCCC2=O)cc1 (stereo not drawn) [Loxoprofen] (20 µM)	1.24	1.03	1.06	1.13	0.95 (inactive)	1.05 (inactive)	1 (inactive)	1.02 (inactive)	1.02 (inactive)	0.981 (inactive)	1.01 (inactive)	0.997 (inactive)
O=C(O)CCNC(=O)c1ccc(/N=N/c2ccc(O)c(C(=O)O)c2)cc1 [Balsalazide disodium salt] (20 µM)	1	1	1.02	0.934	0.892 (inactive)	0.993 (inactive)	1.21 (inactive)	0.893 (inactive)	1.01 (inactive)	0.963 (inactive)	1.11 (inactive)	1.51 (active)
O=c1cc(-c2ccc(O)c(O)c2)oc2cc(O)cc(O)c12 [Luteolin] (20 µM)	0.877	0.977	0.977	1.11	0.969 (inactive)	0.776 (inactive)	0.985 (inactive)	1.07 (inactive)	0.991 (inactive)	1.03 (inactive)	1.02 (inactive)	1.08 (inactive)
C=CCOC(Cn1ccnc1)c1ccc(Cl)cc1Cl (stereo not drawn) (20 µM)	1.09	0.991	1.02	0.883	0.976 (inactive)	1.08 (inactive)	1 (inactive)	0.942 (inactive)	0.941 (inactive)	0.909 (inactive)	1.06 (inactive)	1.07 (inactive)
CCc1ccc(C(=O)C(C)CN2CCCCC2)cc1 (stereo not drawn) [Eperisone Hydrochloride] (20 µM)	1.04	0.959	0.959	0.991	0.995 (inactive)	1.04 (inactive)	0.954 (inactive)	0.986 (inactive)	0.98 (inactive)	0.992 (inactive)	0.991 (inactive)	1.02 (inactive)
O=C(O)c1ccccc1C(=O)Nc1ccc(S(=O)(=O)Nc2nccs2)cc1 [Phthalylsulfathiazole] (20 µM)	0.901	0.981	0.96	1.09	1 (inactive)	1.1 (inactive)	0.948 (inactive)	1.03 (inactive)	1.01 (inactive)	1.04 (inactive)	0.987 (inactive)	0.919 (inactive)
CCOC(=O)O[C@]1(C(=O)COC(=O)CC)CC[C@H]2[C@@H]3CCC4=CC(=O)C=C[C@]4(C)[C@H]3[C@@H](O)C[C@@]21C [Prednicarbate] (20 µM)	1.04	1.09	1.01	0.865	1.02 (inactive)	0.97 (inactive)	1.2 (inactive)	0.941 (inactive)	1.03 (inactive)	1.01 (inactive)	1.12 (inactive)	1.41 (inactive)
O=C(O)c1cc(=O)c2ccccc2o1 [Chromocarb] (20 µM)	0.945	0.984	0.99	0.957	1.02 (inactive)	1.01 (inactive)	0.989 (inactive)	1.01 (inactive)	0.998 (inactive)	0.983 (inactive)	0.979 (inactive)	0.974 (inactive)
CN1CCN(c2c(F)cc3c(=O)c(C(=O)O)cn4c3c2OCN4C)CC1 [Marbofloxacin] (20 µM)	0.0155	0.0185	0.139	1.36	0.107 (active)	0.0554 (active)	0.992 (inactive)	0.616 (active)	0.607 (active)	0.231 (active)	0.932 (inactive)	1.04 (inactive)
Cc1ccccc1OCC(O)CO (stereo not drawn) [Mephenesin] (20 µM)	0.974	1.12	1.02	0.982	1.01 (inactive)	1.02 (inactive)	1.04 (inactive)	1.13 (inactive)	1 (inactive)	0.927 (inactive)	1 (inactive)	1.06 (inactive)
Oc1c(Cl)cc(Cl)c(Cl)c1Cc1c(O)c(Cl)cc(Cl)c1Cl (20 µM)	0	0.939	1.02	0	1.06 (inactive)	0.00872 (active)	0.0717 (active)	1.06 (inactive)	1.01 (inactive)	1.37 (active)	1.02 (inactive)	0.0513 (active)
CCC(C)n1ncn(-c2ccc(N3CCN(c4ccc(OCC5COC(Cn6cncn6)(c6ccc(Cl)cc6Cl)O5)cc4)CC3)cc2)c1=O (stereo not drawn) [Itraconazole] (20 µM)	1.03	0.985	1.03	0.531	1.13 (inactive)	1.02 (inactive)	1.05 (inactive)	1.01 (inactive)	1.03 (inactive)	1 (inactive)	0.995 (inactive)	0.997 (inactive)
CCn1cc(C(=O)O)c(=O)c2cnc(N3CCCC3)nc21 [Piromidic acid] (20 µM)	1.09	1.01	1	0.973	0.944 (inactive)	1.02 (inactive)	1.06 (inactive)	0.913 (inactive)	1.02 (inactive)	1.06 (inactive)	0.999 (inactive)	1.09 (inactive)
c1cc2ccc3ccc4ccc5cccc6c(c1)c2c3c4c56 [Benzo-[g,h,i]perylene] (20 µM)	0.921	1.01	1.06	1.05	1.04 (inactive)	1.02 (inactive)	0.905 (inactive)	1.04 (inactive)	1.01 (inactive)	1 (inactive)	0.976 (inactive)	0.88 (inactive)
CCN(CC)CCOC(=O)C(c1ccccc1)C1CCCCC1 (stereo not drawn) [Drofenine hydrochloride] (20 µM)	0.967	0.977	1	0.939	1.03 (inactive)	0.99 (inactive)	0.866 (inactive)	1.06 (inactive)	1.01 (inactive)	1.04 (inactive)	0.992 (inactive)	0.921 (inactive)
Cc1ncc([N+](=O)[O-])n1C [Dimetridazole] (20 µM)	0.0144	1.02	0.995	0.811	0.868 (inactive)	0.0153 (active)	0.218 (active)	1.05 (inactive)	1.01 (inactive)	1.07 (inactive)	1.01 (inactive)	0.218 (active)
N=C(N)N/N=C/c1c(Cl)cccc1Cl [Guanabenz acetate] (20 µM)	0.918	0.923	0.914	1.48	1.02 (inactive)	1.03 (inactive)	1.02 (inactive)	0.979 (inactive)	0.99 (inactive)	1.01 (inactive)	0.973 (inactive)	1.02 (inactive)
O=P(O)(O)C(O)(Cc1cccnc1)P(=O)(O)O [Risedronic acid monohydrate] (20 µM)	1.08	1.12	1	0.913	1.05 (inactive)	1.04 (inactive)	1.04 (inactive)	1.2 (inactive)	1.02 (inactive)	0.97 (inactive)	1.01 (inactive)	1.07 (inactive)
O=C(CO)[C@@H](O)[C@@H](O)[C@H](O)CO [D-Tagatose] (50 µM)	0.957	1.01	1.03	0.984	0.943 (inactive)	0.991 (inactive)	0.995 (inactive)	1.03 (inactive)	1.02 (inactive)	1.07 (inactive)	1.03 (inactive)	0.992 (inactive)
Cc1c(N(C)CS(=O)(=O)O)c(=O)n(-c2ccccc2)n1C [Dipyrone sodium salt] (20 µM)	1.02	1.14	1.07	1.13	0.958 (inactive)	1.11 (inactive)	1.03 (inactive)	1.05 (inactive)	0.957 (inactive)	0.991 (inactive)	1.02 (inactive)	1 (inactive)
CC(C)N1CCN(c2ccc(OCC3COC(Cn4cncn4)(c4ccc(Cl)cc4Cl)O3)cc2)CC1 (stereo not drawn) [Terconazole] (20 µM)	1.12	1	1.01	1	0.996 (inactive)	0.976 (inactive)	1 (inactive)	1 (inactive)	0.993 (inactive)	0.989 (inactive)	1 (inactive)	0.977 (inactive)
